From PubChem BioAssay (NCI)
Compounds without any hit were thinned out: in the full panel of roughly 83,000, 20% have a hit.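 48-hour exposure, single concentration, 96-well plates; percent growth endpoint where 0 means no net growth. Active: below 10.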 Active and inactive are the calls of the source.

Experiments:
Experiment in all cases: NCI-60 one-dose screen, 48 h (100 = growth as untreated, 0 = no growth, -100 = all killed)
Conditions in all cases: 10 µM unless noted
[1] = test system: SR leukemia
[2] = test system: RPMI-8226 leukemia
[3] = test system: OVCAR-8 ovarian
[4] = test system: OVCAR-5 ovarian
[5] = test system: OVCAR-4 ovarian
[6] = test system: SK-OV-3 ovarian
[7] = test system: IGROV1 ovarian
[8] = test system: OVCAR-3 ovarian
[9] = test system: HS 578T breast
[10] = test system: NCI/ADR-RES ovarian
[11] = test system: T-47D breast
[12] = test system: BT-549 breast
[13] = test system: MDA-MB-435 melanoma
[14] = test system: SW-620 colon
[15] = test system: MCF7 breast
[16] = test system: HCT-116 colon
[17] = test system: HCC-2998 colon
[18] = test system: KM12 colon

Measured: growth

CCCCCCCCCCCCCCCCCCOc1ccccc1CC(=O)OCC[N+]1(C)CCOCC1
active: [7] -9.88%
inactive: [1] 50.7% | [2] 59.7% | [3] 41% | [4] 63.1% | [5] 60.5% | [6] 100% | [8] 65.4% | [9] 55.1% | [10] 104% | [11] 84.9% | [12] 82.9% | [13] 82.4% | [14] 77.1% | [15] 79.8% | [16] 65.6% | [17] 71.8% | [18] 65.8%

S=c1ssnc1-c1cccs1
active: [7] -4.8%
inactive: [1] 98.6% | [2] 97.3% | [3] 113% | [4] 115% | [5] 99.8% | [6] 98.4% | [8] 78.9% | [9] 46.6% | [10] 97.2% | [11] 92.6% | [12] 116% | [13] 83.9% | [14] 83.7% | [15] 91.6% | [16] 89.4% | [17] 98.4% | [18] 92.1%

O=C1/C(=C/c2ccc(C(F)(F)F)cc2)COc2ccc(O)cc21
inactive: [3] 76.4% | [4] 96.5% | [5] 82.7% | [6] 116% | [7] 82.5% | [8] 94.8% | [9] 95.8% | [10] 94.3% | [11] 78% | [13] 87.7% | [16] 33.2% | [17] 94.1% | [18] 52.2%
active: [1] 9.82% | [2] -23.2% | [14] 1.98% | [15] 6.03%

Cc1ccc2[nH]c(-c3ccc(S(C)(=O)=O)cc3)c(/C=N/N=C(N)N)c2c1
inactive: [1] 24.4% | [2] 39.2% | [3] 58.4% | [4] 101% | [5] 90.7% | [6] 57.7% | [7] 76.2% | [8] 27.6% | [9] 50.5% | [10] 49.4% | [11] 67.8% | [14] 36.4% | [15] 64.6% | [16] 24.4% | [17] 74% | [18] 46.1%
active: [13] -21.9%

N#CC(C#N)N=Nc1ccc(Cl)cc1Cl
inactive: [1] 48.1% | [2] 50.8% | [3] 94% | [4] 104% | [5] 71.4% | [6] 77% | [7] 89.5% | [8] 62% | [9] 103% | [10] 103% | [11] 24.3% | [13] 111% | [14] 87.3% | [15] 73.6% | [16] 66.1% | [17] 109% | [18] 101%

COc1cc2c(cc1O)[C@@]1(C)[C@H](c3ccccc3Br)OC(=O)N1CC2
inactive: [1] 86.6% | [2] 67.1% | [3] 88.2% | [4] 121% | [5] 76.6% | [6] 107% | [7] 111% | [8] 94.1% | [9] 97.9% | [10] 83.8% | [11] 65.4% | [12] 92.8% | [13] 92.1% | [14] 104% | [15] 99.1% | [16] 77.1% | [17] 99% | [18] 89.7%

CN1CCN(CCCOC(=O)c2c3c(n4ccccc24)C(=O)c2ncccc2C3=O)CC1
inactive: [11] 47.6% | [12] 24.9% | [17] 29.9% | [18] 17.5%
active: [1] -11.2% | [2] -0.22% | [3] 4.94% | [4] -4.35% | [5] -11.6% | [6] -46.4% | [7] 4.12% | [8] 0.457% | [9] -1.51% | [10] 2.37% | [13] -40.4% | [14] -57.2% | [15] -45.9% | [16] -29.5%

CCCCCCCCNc1cc2c3c(c1)CCCN3CCC2
inactive: [1] 26% | [2] 12.3% | [3] 15.8% | [4] 17.6% | [5] 35.2% | [6] 10.7% | [7] 29.7% | [9] 23.3% | [10] 70.7% | [11] 13.4% | [15] 24.3% | [17] 11.8%
active: [8] 4.22% | [13] 9.1% | [14] 9.22% | [16] 5.39% | [18] 5.45%

NC(=O)OCCn1cc(-c2nc(-c3c[nH]c4ncccc34)cs2)c2ccccc21
inactive: [1] 24.2% | [2] 24.9% | [3] 41.6% | [4] 58.2% | [5] 71.7% | [6] 41.6% | [7] 41.3% | [8] 27.9% | [9] 41.4% | [10] 38.1% | [11] 44.7% | [12] 32.8% | [15] 18.3% | [16] 30.8% | [17] 71.7% | [18] 23%
active: [13] -33.4% | [14] 8.68%

CC(C)(C)C(=O)/C=C/c1ccc([N+](=O)[O-])cc1
inactive: [2] 23.5% | [3] 76.8% | [4] 108% | [5] 91.5% | [6] 98.7% | [7] 96% | [8] 84.9% | [9] 90.2% | [10] 60.2% | [11] 65.8% | [13] 47.1% | [14] 20% | [16] 42.2% | [17] 119% | [18] 31.9%
active: [1] 8.57% | [15] 8.67%

C=CC(C)(O)CC/C=C(\CO)C(=O)OC1C(C)OC(O[C@](C)(C=C)CC/C=C(\CO)C(=O)O[C@H]2C[C@@]3(C(=O)OC4OC(CO)C(O)C(O)C4OC4OC(C)C(OC5OC(CO)C(O)C5O)C(OC5OC(CO)C(O)C(O)C5O)C4O)C(CC2(C)C)C2=CCC4[C@@]5(C)CC[C@H](OC6OC(COC7OC(C)C(O)C(O)C7OC7OCC(O)C(O)C7O)C(O)C(O)C6NC(C)=O)C(C)(C)C5CC[C@@]4(C)[C@]2(C)C[C@H]3O)C(O)C1O (stereo not given in full)
active: [1] -26.7% | [5] -29.2% | [6] -79.8% | [7] -49.2% | [8] -94% | [9] -31.4% | [11] -54% | [13] -80.5% | [14] -43.2% | [15] -50% | [16] 6.13% | [17] -90.5% | [18] -86.7%
inactive: [2] 41.4% | [3] 10.3% | [4] 11.8% | [10] 17.5%

CC1(C)OC(=O)C(=Cc2cccc(Br)c2)C(=O)O1
inactive: [1] 99.7% | [2] 97.4% | [3] 98.4% | [4] 117% | [5] 114% | [6] 109% | [7] 102% | [8] 107% | [9] 90.8% | [10] 107% | [11] 92.7% | [13] 108% | [14] 102% | [15] 102% | [16] 102% | [17] 113% | [18] 111%

O=c1ccc2nc(C(F)(F)F)nn(-c3ccccc3)c-2c1
inactive: [2] 45.8% | [3] 73.1% | [4] 102% | [5] 79.8% | [6] 79.3% | [7] 71.7% | [9] 74% | [10] 84% | [13] 62.3% | [16] 35.2% | [17] 102% | [18] 96.8%
active: [1] -11.3% | [8] -26.1% | [11] -40.8% | [14] -63.3% | [15] -49.3%

COc1ccc(NC(=O)c2sc3nc(C)c(C(O)c4ccccc4)cc3c2N)cc1 (stereo not given)
active: [1] 4.79% | [8] 8.68% | [13] -27.8%
inactive: [2] 11.8% | [3] 27.6% | [4] 37.9% | [5] 78% | [6] 24.1% | [7] 36.6% | [9] 22.8% | [10] 10.6% | [11] 23.9% | [14] 25.4% | [15] 19.1% | [16] 21.4% | [17] 19.4% | [18] 20.3%

COc1ccc2cc(Cn3cc[n+](Cc4ccc5ccccc5c4)c3)ccc2c1
active: [1] 9.3% | [2] 1.54% | [3] 8.73% | [5] 8.75% | [7] -9.16% | [8] 4.18% | [11] -4.51% | [13] 7% | [18] -23.2%
inactive: [4] 45.6% | [6] 29.8% | [9] 46.3% | [10] 102% | [14] 44.4% | [15] 40.9% | [16] 33.7% | [17] 26.7%

O=C(/C=C/c1cccc(Cl)c1)c1cccc(OCCCCOc2cccc(C(=O)/C=C/c3cccc(Cl)c3)c2)c1
active: [2] -26.8% | [16] -13.7%
inactive: [1] 39.5% | [3] 97.3% | [4] 109% | [5] 93.3% | [6] 113% | [7] 88.9% | [8] 91.9% | [9] 95.8% | [10] 99.7% | [11] 75.8% | [12] 92.6% | [13] 70.9% | [14] 75.1% | [15] 12.6% | [17] 85.5% | [18] 70.5%

Cc1nc2sc(C(=O)Nc3cccc(Cl)c3)c(N)c2cc1C(O)c1ccccc1 (stereo not given)
inactive: [2] 11.3% | [3] 19% | [4] 41.4% | [5] 71.6% | [6] 40.6% | [7] 28.7% | [9] 19% | [11] 50.6% | [14] 33.1% | [15] 21.9% | [16] 13.9% | [17] 17.8% | [18] 18.3%
active: [1] 8.06% | [8] 6.3% | [10] 5.21% | [13] 5.16%
